# According to PMC10726135, “HNF4α isoforms regulate the circadian balance between carbohydrate and lipid metabolism in the liver”:
# In all, about 18,000 sequences were measured (“log2 normalized intensity”: median about 0.39, highest 2% from about 6.6 on). The sample holds the highest values, similar sequences and a random draw of the others, so the mix is not that of the screen.
# Molecular target: T1, HNF4alpha2 (COS-7 nuclear extract) (Homo sapiens, UniProt P41235 1-474)
# T1 sequence: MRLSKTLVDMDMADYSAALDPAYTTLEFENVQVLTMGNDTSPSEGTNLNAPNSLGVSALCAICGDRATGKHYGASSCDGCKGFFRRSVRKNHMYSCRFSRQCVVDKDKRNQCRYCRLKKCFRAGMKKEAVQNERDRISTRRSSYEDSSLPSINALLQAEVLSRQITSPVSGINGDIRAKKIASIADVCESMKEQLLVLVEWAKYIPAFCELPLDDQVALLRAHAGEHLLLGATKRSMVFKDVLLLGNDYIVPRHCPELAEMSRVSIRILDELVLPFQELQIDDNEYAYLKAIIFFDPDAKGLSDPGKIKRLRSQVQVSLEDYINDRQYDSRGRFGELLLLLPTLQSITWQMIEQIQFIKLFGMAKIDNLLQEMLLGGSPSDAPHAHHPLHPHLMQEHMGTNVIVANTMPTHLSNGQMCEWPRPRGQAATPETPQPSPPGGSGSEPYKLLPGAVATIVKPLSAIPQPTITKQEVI
# Test: protein-binding microarray; COS-7 nuclear extract on double-stranded Agilent 4x180k PBM; binding buffer, salt, pH and temperature not given in the material; high values mean tight binding
# Settings: chain copies: 2; label: 3' end of strand 1 on the slide; dsDNA, one strand shown
# Procedure, shortened: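 A human HNF4α isoform was expressed in COS-7 cells by transient CaPO4 transfection, and nuclear extracts were prepared. These were applied to a custom Agilent SurePrint G3 4x180k array carrying ~44,000 test sequences in quadruplicate as double-stranded ~60-nt oligonucleotides, and an Agilent G2565CA scanner imaged bound HNF4α at 2-µm resolution. The background-corrected, normalized gProcessedSignal from Agilent software was used as the binding signal.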
row,Sequence,binding signal
1,AGCAATGTTTCTTGTCCAGGGACTTTGAACGCCTAGGGAGATTAGAGTATCGGTCGA,5.74 log2 normalized intensity
2,TGGACTTTGAACCTCTCTTCTTTTTCGTCTGCCTAGGGAGATTAGAGTATCGGTCGA,6.71 log2 normalized intensity
3,GACAGCTGGGCCCTGCCTGACCTGCCCTTTGCCTAGGGAGATTAGAGTATCGGTCGA,4.42 log2 normalized intensity
4,CACTGGCTCTGGGGTCAAAGTCCCCTGAGCGCCTAGGGAGATTAGAGTATCGGTCGA,7.16 log2 normalized intensity
5,CAGGGTCAATGTCCCCTTAGGAATAGTATCGCCTAGGGAGATTAGAGTATCGGTCGA,2.14 log2 normalized intensity
6,TACCTTTCCTGCATTAACATCAACATGGACGCCTAGGGAGATTAGAGTATCGGTCGA,2.1 log2 normalized intensity
7,GGTCAAAGAGCAATCATCAAGGTGGTTTCAGCCTAGGGAGATTAGAGTATCGGTCGA,1.71 log2 normalized intensity
8,GGACCGCAGGGGGCTCCCGGACCCTGACTCGCCTAGGGAGATTAGAGTATCGGTCGA,0.458 log2 normalized intensity
9,ACCAGGGGGCAGAGTGAGCAGCACTTTTGGGCCTAGGGAGATTAGAGTATCGGTCGA,-0.845 log2 normalized intensity
10,AAGGCTAGTCTTCTTTGGGGCTTAGATAGCGCCTAGGGAGATTAGAGTATCGGTCGA,0.431 log2 normalized intensity
11,GAGCTTTTACCTCAAATAAAGGTCAGAGTCGCCTAGGGAGATTAGAGTATCGGTCGA,1.79 log2 normalized intensity
12,TCTCGCTGCTTCGGCCTTTGACCTCGTGATGCCTAGGGAGATTAGAGTATCGGTCGA,6.52 log2 normalized intensity
13,AAGGTTGGTCTTAGGACCACATGAGTAAACGCCTAGGGAGATTAGAGTATCGGTCGA,-0.756 log2 normalized intensity
14,CCTCTTGCGTGTTATCTATGGAACATGGACGCCTAGGGAGATTAGAGTATCGGTCGA,2.24 log2 normalized intensity
15,TTAGCTATCAGTGTTGACCTCTGGACCTCAGCCTAGGGAGATTAGAGTATCGGTCGA,6.97 log2 normalized intensity
16,TCTTATGTCCCTCCTGACCTTTGGACTTGAGCCTAGGGAGATTAGAGTATCGGTCGA,10.3 log2 normalized intensity
17,CAGGGTGGGGTCTCGCTGCTTCGGCCTTTGGCCTAGGGAGATTAGAGTATCGGTCGA,1.33 log2 normalized intensity
18,CCCGGCAGATCAGGGTCAGGCTGTGGTACGGCCTAGGGAGATTAGAGTATCGGTCGA,0.662 log2 normalized intensity
19,TCATTTCAGCCTTAACTCAAAAGGCCAAAGGCCTAGGGAGATTAGAGTATCGGTCGA,-0.978 log2 normalized intensity
20,CAGATGGATTGATAGACTTATCTCAGCCTGGCCTAGGGAGATTAGAGTATCGGTCGA,-0.761 log2 normalized intensity
21,CAAGAATACGGATTCTTAAGGGCAAAGGTTGCCTAGGGAGATTAGAGTATCGGTCGA,5.88 log2 normalized intensity
22,TCCTATTCGGTGCTGACCTTTGTTCACATTGCCTAGGGAGATTAGAGTATCGGTCGA,5.89 log2 normalized intensity

row,Sequence,binding signal
1,TTCCCCTCCCTTCCACCTTTGCCCTCCAAAGCCTAGGGAGATTAGAGTATCGGTCGA,5.76 log2 normalized intensity
2,TCTGCACAAAATACAAGTCGTAAAGACCTTGCCTAGGGAGATTAGAGTATCGGTCGA,0.709 log2 normalized intensity
3,AGGCCAGCTCATAGGGATCAGATAAGAAGTGCCTAGGGAGATTAGAGTATCGGTCGA,-0.997 log2 normalized intensity
4,AAGGCTTTGAAGTCTGGTGGCAAGTACCCTGCCTAGGGAGATTAGAGTATCGGTCGA,-0.842 log2 normalized intensity
5,GAGTCTTAGGGAGGGGCCAGGACAAAGGTCGCCTAGGGAGATTAGAGTATCGGTCGA,5.72 log2 normalized intensity
6,CTAGTGTACAGGTGACCTTTGGAATGAACCGCCTAGGGAGATTAGAGTATCGGTCGA,7.14 log2 normalized intensity
7,CCTTGCTATGGAGTGGACTTTGGCTTATGCGCCTAGGGAGATTAGAGTATCGGTCGA,6.18 log2 normalized intensity
8,CATGTTGAGTGGAATATGAGGTCAGGGTTCGCCTAGGGAGATTAGAGTATCGGTCGA,2.71 log2 normalized intensity
9,GAGTAGGTTCTCAGCTGACATTGGTGGAATGCCTAGGGAGATTAGAGTATCGGTCGA,1.36 log2 normalized intensity
10,TATTTGGATAATGTGCCCTTTGTACCTGGGGCCTAGGGAGATTAGAGTATCGGTCGA,7.01 log2 normalized intensity
11,CATCATCTTGTAATCTGCTTCCAGTTCCATGCCTAGGGAGATTAGAGTATCGGTCGA,0.0747 log2 normalized intensity
12,CTGTTGGTGACTGACCCTGATCCCTCCCTGGCCTAGGGAGATTAGAGTATCGGTCGA,3.18 log2 normalized intensity
13,GGACTTGGGACTTTCGAGTTAATGCTGGAGGCCTAGGGAGATTAGAGTATCGGTCGA,2.54 log2 normalized intensity
14,ACTTTGACCTTGTTTTCAATGACTACCTGTGCCTAGGGAGATTAGAGTATCGGTCGA,1.84 log2 normalized intensity
15,CACATGCTATTATTTTCCATCAGTGGACTTGCCTAGGGAGATTAGAGTATCGGTCGA,3.5 log2 normalized intensity
16,GATTTCATCTAAGGACAAACTTTGTCACTGGCCTAGGGAGATTAGAGTATCGGTCGA,1.15 log2 normalized intensity
17,ATATCCCTGAGAGGCCAGTTTGACCTTTGCGCCTAGGGAGATTAGAGTATCGGTCGA,8.38 log2 normalized intensity
18,GTAGTGGGGAGGGCATGGACTTTGGAATTAGCCTAGGGAGATTAGAGTATCGGTCGA,7.37 log2 normalized intensity
19,TTGTTTTTGCTTGGAATGCCCTTATCTCATGCCTAGGGAGATTAGAGTATCGGTCGA,2.32 log2 normalized intensity
20,CTTAAAGGCCTGTGTCGATGTTAACGCTAAGCCTAGGGAGATTAGAGTATCGGTCGA,-0.828 log2 normalized intensity
21,AGATGACCTTTGCCCTTGACTTTTTGTGGGGCCTAGGGAGATTAGAGTATCGGTCGA,7.08 log2 normalized intensity
22,AGATACAGGTCAGACCCTGGAATTCCAGAAGCCTAGGGAGATTAGAGTATCGGTCGA,-0.969 log2 normalized intensity

row,Sequence,binding signal
1,TAATCAGAGCAGGAATTCTGATCTTTGACCGCCTAGGGAGATTAGAGTATCGGTCGA,7.18 log2 normalized intensity
2,CACCTTCAGTCACACTGTTTGCGCAAACTAGCCTAGGGAGATTAGAGTATCGGTCGA,-0.824 log2 normalized intensity
3,TTTTCCTTGGCTGTGCTGCCCTTTGCCCTTGCCTAGGGAGATTAGAGTATCGGTCGA,7.6 log2 normalized intensity
4,GGGCCCAGGGTTCTCTGTGACCTTTGGAAGGCCTAGGGAGATTAGAGTATCGGTCGA,8.2 log2 normalized intensity
5,TCTATCTGTATTCTGAAGCCCTACAGCCCAGCCTAGGGAGATTAGAGTATCGGTCGA,-0.864 log2 normalized intensity
6,CACAGCTGGACTTTGGCTGCAAAATTTGAAGCCTAGGGAGATTAGAGTATCGGTCGA,3.04 log2 normalized intensity
7,GCCTTGCTGAGGAATTTGGACTTCAGCCCAGCCTAGGGAGATTAGAGTATCGGTCGA,6.11 log2 normalized intensity
8,TCCCTTTAGTGGAGTATAGGAACATGAACTGCCTAGGGAGATTAGAGTATCGGTCGA,1.96 log2 normalized intensity
9,GGCGTGACCCCCACTGCCTGCCTGCCAACTGCCTAGGGAGATTAGAGTATCGGTCGA,2.89 log2 normalized intensity
10,TTCTTCCTGTTTGACCTTCGAACCCTTGCCGCCTAGGGAGATTAGAGTATCGGTCGA,9.01 log2 normalized intensity
11,TAGCCAGACCTGTTCCTCTGCCCCTCATCGGCCTAGGGAGATTAGAGTATCGGTCGA,1.7 log2 normalized intensity
12,GAGTGACCTGGTATTGCAAGTATTTCACCCGCCTAGGGAGATTAGAGTATCGGTCGA,1.57 log2 normalized intensity
13,AGTCCAGACAAGTCCCAAGTATTTTCAGCCGCCTAGGGAGATTAGAGTATCGGTCGA,-0.962 log2 normalized intensity
14,TCTTTGATTAGGAAAGGGAACTCCCTGACCGCCTAGGGAGATTAGAGTATCGGTCGA,-0.639 log2 normalized intensity
15,CACTATCACCAGGATGGGCCATGACCTTTAGCCTAGGGAGATTAGAGTATCGGTCGA,4.48 log2 normalized intensity
16,GAGAGAATGACCCTTGCTTGACCCATTATGGCCTAGGGAGATTAGAGTATCGGTCGA,2.36 log2 normalized intensity
17,TATCCAATAAAACACTATCTTCTTTCAGTGGCCTAGGGAGATTAGAGTATCGGTCGA,0.883 log2 normalized intensity
18,TTATCTCAGATGAGACTTTGGACTTTTGAAGCCTAGGGAGATTAGAGTATCGGTCGA,7.12 log2 normalized intensity
19,ACCGGCAGAGAGAAGCCACTGCGACCTTTGGCCTAGGGAGATTAGAGTATCGGTCGA,4.92 log2 normalized intensity
20,GTAAACACAGACTTTGGAATCACAATGATAGCCTAGGGAGATTAGAGTATCGGTCGA,1.97 log2 normalized intensity
21,CTCTCTTTCTTCCCCCACTCCAAGTTCCTTGCCTAGGGAGATTAGAGTATCGGTCGA,4.22 log2 normalized intensity
22,TCCTAGACCTTTGACCTTTATACCTGTACGGCCTAGGGAGATTAGAGTATCGGTCGA,5.75 log2 normalized intensity

row,Sequence,binding signal
1,ACCCACCCACACCTCCCCTTTGTTTAACTTGCCTAGGGAGATTAGAGTATCGGTCGA,2.8 log2 normalized intensity
2,GGCAAAACACCCCTTTCACTTCTTCCCCTCGCCTAGGGAGATTAGAGTATCGGTCGA,3.8 log2 normalized intensity
3,CCTCCTAATCACTGCCCTTTGGTGCCTCTTGCCTAGGGAGATTAGAGTATCGGTCGA,2.28 log2 normalized intensity
4,TAGGTTATCTTTGGAGAATGCCTTTTGTGTGCCTAGGGAGATTAGAGTATCGGTCGA,2.15 log2 normalized intensity
5,ACTTTGGGGAAATGACCTTTGTCCAGCTGTGCCTAGGGAGATTAGAGTATCGGTCGA,6.74 log2 normalized intensity
6,GGTGAGGGTGAGGGTGAGGGTTAGGGGTTAGCCTAGGGAGATTAGAGTATCGGTCGA,-0.0851 log2 normalized intensity
7,TGGTGGGGAATGCTAGGACTCATTCTCCCCGCCTAGGGAGATTAGAGTATCGGTCGA,0.442 log2 normalized intensity
8,AGAGGACAGAAGAAGGAAAAGGCCTGACCTGCCTAGGGAGATTAGAGTATCGGTCGA,-0.388 log2 normalized intensity
9,ATTCTTTGCCATGACCTTTGAAGCCCAGAAGCCTAGGGAGATTAGAGTATCGGTCGA,4.66 log2 normalized intensity
10,GAAACCCTAAACCTGCAAACCTTTGACCTTGCCTAGGGAGATTAGAGTATCGGTCGA,5.31 log2 normalized intensity
11,TTAGCTATTTGACCTTCGGCCTCAATTATAGCCTAGGGAGATTAGAGTATCGGTCGA,6.43 log2 normalized intensity
12,CTAAGAGATTTGAATATGTACATGGACTTTGCCTAGGGAGATTAGAGTATCGGTCGA,6.19 log2 normalized intensity
13,ATGGTTTGACCCTGCGATAAGTAGATACCAGCCTAGGGAGATTAGAGTATCGGTCGA,0.964 log2 normalized intensity
14,ACAAAAACTGTTTCTATGTGACCTTCACCCGCCTAGGGAGATTAGAGTATCGGTCGA,5.26 log2 normalized intensity
15,CTCTGCAGAGGCTTCCTCTTTGGTGCAAAGGCCTAGGGAGATTAGAGTATCGGTCGA,-0.855 log2 normalized intensity
16,CTCCTGTTTGTATTCCTTGTCCTTGACCCTGCCTAGGGAGATTAGAGTATCGGTCGA,4.35 log2 normalized intensity
17,TGCTTGGAATGCTATTTGCATTGACACAACGCCTAGGGAGATTAGAGTATCGGTCGA,0.296 log2 normalized intensity
18,GGTGAACTTTGAGACTATCCTTGGACCGCAGCCTAGGGAGATTAGAGTATCGGTCGA,2.51 log2 normalized intensity
19,ACAGTAGACTTTTTTTTTCTTAATTGCCCTGCCTAGGGAGATTAGAGTATCGGTCGA,2.84 log2 normalized intensity
